Reference: the supplement of paper PMC8728848
Shown is part of a subset that was picked to be rich in the strongest signals.

Assays:
Assay in all cases: glycan array binding signal (z-score within array); higher = stronger binding
Conditions in all cases: glycan notation: IUPAC condensed, linker removed
[1] = target: GalNAc(b1-3)Gal(a1-4)Gal(b1-4)GlcNAc(b1-3)Gal(b1-4)Glc
Summary of the method: (§1)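 Arrays were curated from the Consortium for Functional Glycomics database, 3228 in total, and kept only where the protein sequence was available. Binding is expressed as a within-array Z-score. This score was averaged across arrays of the same protein sequence at different concentrations or buffers and across linkers, and negative values can be read as non-binding.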

[2] = target: GalNAc(b1-4)GlcNAc(b1-2)Man
Summary of the method: as §1

[3] = target: Glc(b1-4)Glc
Summary of the method: as §1

[4] = target: GlcNAc(b1-2)Gal(b1-3)GalNAc
Summary of the method: as §1

[5] = target: GlcNAc(b1-2)[GlcNAc(b1-4)]Man(a1-3)[GlcNAc(b1-4)][GlcNAc(b1-2)[GlcNAc(b1-6)]Man(a1-6)]Man(b1-4)GlcNAc(b1-4)GlcNAc
Summary of the method: as §1

[6] = target: GlcNAc(b1-3)Gal(b1-4)Glc
Summary of the method: as §1

[7] = target: GlcNAc(b1-3)Gal(b1-4)GlcNAc(b1-2)Man(a1-3)[GlcNAc(b1-3)Gal(b1-4)GlcNAc(b1-2)Man(a1-6)]Man(b1-4)GlcNAc(b1-4)GlcNAc
Summary of the method: as §1

[8] = target: GlcNAc(b1-3)Gal(b1-4)GlcNAc(b1-3)Gal(b1-4)GlcNAc(b1-2)[GlcNAc(b1-3)Gal(b1-4)GlcNAc(b1-3)Gal(b1-4)GlcNAc(b1-6)]Man(a1-6)[GlcNAc(b1-3)Gal(b1-4)GlcNAc(b1-3)Gal(b1-4)GlcNAc(b1-2)Man(a1-3)]Man(b1-4)GlcNAc(b1-4)[Fuc(a1-6)]GlcNAc
Summary of the method: as §1

[9] = target: GlcNAc(b1-3)Gal(b1-4)GlcNAc(b1-3)Gal(b1-4)GlcNAc(b1-3)Gal(b1-4)GlcNAc(b1-3)Gal(b1-4)GlcNAc(b1-2)Man(a1-3)[GlcNAc(b1-3)Gal(b1-4)GlcNAc(b1-3)Gal(b1-4)GlcNAc(b1-3)Gal(b1-4)GlcNAc(b1-3)Gal(b1-4)GlcNAc(b1-2)Man(a1-6)]Man(b1-4)GlcNAc(b1-4)GlcNAc
Summary of the method: as §1

[10] = target: GlcNAc(b1-3)Gal(b1-4)GlcNAc(b1-3)Gal(b1-4)GlcNAc(b1-3)GalNAc
Summary of the method: as §1

[11] = target: Neu5Ac(a2-3)Gal(b1-3)GalNAc(b1-3)Gal(a1-4)Gal(b1-4)Glc
Summary of the method: as §1

[12] = target: Neu5Ac(a2-3)Gal(b1-3)GlcNAc(b1-2)[Neu5Ac(a2-3)Gal(b1-3)GlcNAc(b1-4)]Man(a1-6)[Neu5Ac(a2-3)Gal(b1-3)GlcNAc(b1-2)Man(a1-3)]Man(b1-4)GlcNAc(b1-4)GlcNAc
Summary of the method: as §1

[13] = target: Neu5Ac(a2-3)Gal(b1-4)GlcNAc(b1-2)Man(a1-3)[Neu5Ac(a2-3)Gal(b1-4)GlcNAc(b1-2)Man(a1-6)]Man(b1-4)GlcNAc(b1-4)[Fuc(a1-6)]GlcNAc
Summary of the method: as §1

[14] = target: Neu5Ac(a2-3)Gal(b1-4)[Fuc(a1-3)]GlcNAc(b1-2)Man
Summary of the method: as §1

[15] = target: Neu5Ac(a2-3)Gal(b1-4)[Fuc(a1-3)]GlcNAc(b1-6)[Neu5Ac(a2-3)Gal(b1-3)]GalNAc
Summary of the method: as §1

[16] = target: Neu5Ac(a2-3)Gal(b1-4)[Fuc(a1-3)]GlcNAc6S
Summary of the method: as §1

[17] = target: Neu5Ac(a2-6)Gal(b1-4)GlcNAc
Summary of the method: as §1

[18] = target: Neu5Ac(a2-6)Gal(b1-4)GlcNAc(b1-2)Man(a1-3)[Gal(b1-4)GlcNAc(b1-2)Man(a1-6)]Man(b1-4)GlcNAc(b1-4)GlcNAc
Summary of the method: as §1

[19] = target: Neu5Ac(a2-6)Gal(b1-4)GlcNAc(b1-2)Man(a1-3)[Neu5Ac(a2-6)Gal(b1-4)GlcNAc(b1-2)Man(a1-6)]Man(b1-4)GlcNAc(b1-4)[Fuc(a1-6)]GlcNAc
Summary of the method: as §1

[20] = target: Neu5Ac(a2-6)Gal(b1-4)GlcNAc(b1-3)Gal(b1-4)GlcNAc(b1-3)Gal(b1-4)GlcNAc(b1-2)Man(a1-3)[Neu5Ac(a2-6)Gal(b1-4)GlcNAc(b1-3)Gal(b1-4)GlcNAc(b1-3)Gal(b1-4)GlcNAc(b1-2)Man(a1-6)]GalNAc
Summary of the method: as §1

[21] = target: Neu5Ac(a2-6)Gal(b1-4)GlcNAc(b1-3)[Neu5Ac(a2-6)Gal(b1-4)GlcNAc(b1-6)]GalNAc
Summary of the method: as §1

[22] = target: Neu5Ac(a2-8)Neu5Ac(a2-3)Gal(b1-3)GalNAc(b1-4)[Neu5Ac(a2-8)Neu5Ac(a2-3)]Gal(b1-4)Glc
Summary of the method: as §1

[23] = target: Neu5Ac(a2-8)Neu5Ac(a2-3)[Gal(b1-3)GalNAc(b1-4)]Gal(b1-4)Glc
Summary of the method: as §1

[24] = target: Neu5Ac(b2-6)Gal(b1-4)GlcNAc
Summary of the method: as §1

[25] = target: Neu5Gc(a2-8)Neu5Gc(a2-3)Gal(b1-4)GlcNAc(b1-3)Gal(b1-4)GlcNAc
Summary of the method: as §1

B1: Agalectin (Anopheles gambiae) (protein)
chain: MSNRPFTAKFPRYPENGDEVFIRGKLKDDAKSFSVNFCLPRPAQVAEHQTPPYIALHFKTIYDERDDTSRVVLNWKNLQWQQEEVLDNYWHVDRSQTFRVVFRLHEDCIKVFVNSVDHPPDYQFPVQLPLDQIESIELWDDVEHVEEISFRYDNGNSY
[1]
  glycan array binding signal (z-score): 0.038
[2]
  glycan array binding signal (z-score): 0.499
[3]
  glycan array binding signal (z-score): -0.613
[4]
  glycan array binding signal (z-score): -1.34
[5]
  glycan array binding signal (z-score): -0.389
[6]
  glycan array binding signal (z-score): -0.291
[7]
  glycan array binding signal (z-score): -0.912
[8]
  glycan array binding signal (z-score): 3.5
[9]
  glycan array binding signal (z-score): 3.07
[10]
  glycan array binding signal (z-score): -0.362
[11]
  glycan array binding signal (z-score): 0.518
[12]
  glycan array binding signal (z-score): 0.945
[13]
  glycan array binding signal (z-score): -0.933
[14]
  glycan array binding signal (z-score): 0.193
[15]
  glycan array binding signal (z-score): 3.95
[16]
  glycan array binding signal (z-score): 3.86
[17]
  glycan array binding signal (z-score): 0.241
[18]
  glycan array binding signal (z-score): -0.321
[19]
  glycan array binding signal (z-score): 5.84
[20]
  glycan array binding signal (z-score): 2.96
[21]
  glycan array binding signal (z-score): -0.501
[22]
  glycan array binding signal (z-score): 0.647
[23]
  glycan array binding signal (z-score): -0.464
[24]
  glycan array binding signal (z-score): -0.879
[25]
  glycan array binding signal (z-score): 0.981
